Shown are actives, neighbours in structure and some others; about 9.5% of the full set was active somewhere.
HPGD block – HPGD (human) dehydrogenase inhibition. 150,000 tested, 4.3% active. purified HPGD, NADH fluorescence kinetic, PGE2 substrate. AID 894. Potency, µM, for inactives: at the top dose activity change, negative = inhibition, usual class: inhibitors; active = well fitted inhibition curve with a large enough effect, not every such curve was filed as active; inconclusive = small, poorly fitted or top-dose-only effect, or another doubt; inactive = no such curve, though single readings can be large or run the other way
Target sequence (P15428 whole entry, looked up): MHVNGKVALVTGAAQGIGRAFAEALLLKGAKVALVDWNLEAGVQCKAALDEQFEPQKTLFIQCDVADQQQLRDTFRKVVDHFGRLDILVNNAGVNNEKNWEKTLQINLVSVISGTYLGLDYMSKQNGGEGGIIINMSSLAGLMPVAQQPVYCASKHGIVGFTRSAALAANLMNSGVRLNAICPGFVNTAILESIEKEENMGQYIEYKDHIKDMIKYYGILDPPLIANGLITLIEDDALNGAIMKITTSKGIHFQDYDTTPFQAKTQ
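NADH formation kinetics: reaction with 30 uM PGE2 and 1 mM NAD+ (final), 20 nM enzyme, Tris-HCl pH 8 with Tween 20, after 15 min compound preincubation at room temperature. Fluorescence change, last versus first of five reads.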
Tau fibril FP – tau fibrillization inhibition (FP); P10636; Potency, µM (titrated, usually from 57.7 µM), for inactives: at the highest dose activity, negative = inhibition, actives largely listed as inhibitors; AID 1468; 280,000 tested, 0.39% active; K18 P301L tau heparin fibrillization, Alexa594 FP, 6 h; note: nearly all actives have a fitted effect of over 55% in size
Target sequence (P10636 561-689 P618L limits assumed): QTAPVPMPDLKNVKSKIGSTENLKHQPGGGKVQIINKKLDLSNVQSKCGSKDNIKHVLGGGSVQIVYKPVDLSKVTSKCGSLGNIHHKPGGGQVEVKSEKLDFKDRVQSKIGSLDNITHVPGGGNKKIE
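Heparin (20 uM) drove fibril formation of recombinant tau K18 P301L, 15 uM unlabeled with 0.24 uM Alexa 594 label, for 6 hr at 37 C in 100 mM sodium acetate pH 7. Fluorescence polarization (555/632 nm) read 1 hr after 30 uM ThT.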
Tau fibril ThT – inhibitors of human tau fibril formation, thioflavin T binding; P10636; recombinant tau K18 P301L, heparin-induced fibrillization, ThT fluorescence; Potency, µM (series often up to 57.4 µM), for inactives: top-dose activity, negative = inhibition, actives largely listed as inhibitors; 270,000 tested, 2.1% active; note: nearly all actives have a fitted effect of over 55% in size
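K18 P301L tau (15 uM + 0.24 uM Alexa 594-tagged), heparin 20 uM, NaOAc pH 7, 6 h 37 C; ThT 30 uM, 1 h RT, ex 450/em 510 nm.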
Tau fluor counter – counter-screen for tau fibril formation inhibitors; tau K18 P301L (four-repeat tau fragment) Alexa594 fluorescence, heparin fibrillization; Potency, µM (doses to about 57.7 µM), without a hit: at the top dose activity change, negative = decrease; 280,000 tested, 0.93% active; note: nearly all actives have a fitted effect of over 55% in size
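Human K18 P301L tau (15 uM unlabeled plus 0.24 uM Alexa 594-labeled, final) in 100 mM sodium acetate pH 7 was mixed with compound and 20 uM heparin and incubated 6 hr at 37 C.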
ALDH1A1 inh – ALDH1A1 (human) enzyme inhibition. P00352. Purified ALDH1A1, NADH fluorescence, propionaldehyde substrate. Potency, µM (top dose mostly 75.3 µM), for inactives: at the top dose activity, negative = inhibition, most hits filed as inhibitors. 220,000 tested, 7.3% active; active = well fitted inhibition curve with a large enough effect, not every such curve was filed as active; inconclusive = small, poorly fitted or top-dose-only effect, or another doubt; inactive = no such curve, though single readings can be large or run the other way;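 note: plate controls were no enzyme wells and a reference inhibitor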
NPSR antag – blocks cAMP signaling of the human neuropeptide S receptor; Q6W5P4; Potency, µM (doses to about 38.3 µM), for the others: top-dose activity change, negative = inhibition, actives largely listed as inhibitors; AID 1461; 220,000 tested, 1% active; CHO-NPSR cells, cAMP TR-FRET, antagonist mode; note: nearly all actives have a fitted effect of over 50% in size
Starred values were filed as active, the others as inactive; [ ] = dose if it differs, or a comment. Unless noted, calls come from the whole dose curve; as a rule, active = well fitted curve in the direction sought with a large enough effect; inconclusive = small, poorly fitted or top-dose-only effect, or another doubt; inactive = no such curve, though single readings can be large; an effect the other way counts as inactive or inconclusive. Unless noted, % is set by controls: 0 for no effect and ±100 for the full control effect; potency is the fitted concentration of half-maximal effect.

Screening Cc1ccccc1OCCN1CCC(Cc2ccccc2)CC1 returned Tau fibril FP -1.7%, Tau fibril ThT 1.1%, Tau fluor counter 6.1%, ALDH1A1 inh -19.6% and NPSR antag inconclusive.
Screening Cc1ccccc1C(=O)NCC(=O)NNC(=S)NC(=O)c1ccccc1C returned HPGD block 25.1µM*, Tau fibril FP 0.7%, Tau fibril ThT 16.5%, Tau fluor counter 12.3%, ALDH1A1 inh -0.6% and NPSR antag 12.5%.
For CC1CC(C)CN(C(=O)COC(=O)c2cc3ccccc3cc2O)C1 (stereo unspecified) the results were HPGD block -23.4%, Tau fibril FP -5.3%, Tau fibril ThT inconclusive, Tau fluor counter -23.0%, ALDH1A1 inh -6.5% and NPSR antag inconclusive.
Screening COc1cccc(Cn2c(Oc3cc(C)cc(C)c3)nc3c2c(=O)n(C)c(=O)n3C)c1 returned Tau fibril FP -6.4%, Tau fibril ThT -20.7% and Tau fluor counter -13.0%.
Screening Cc1cc(N2C(=O)C=CC2=O)c([N+](=O)[O-])cc1C returned HPGD block 2.82µM*, Tau fibril FP inconclusive, Tau fibril ThT 6.7%, Tau fluor counter -14.6%, ALDH1A1 inh 0.794µM* and NPSR antag inconclusive.
Screening COc1ccc(CNC(=O)COC(=O)c2ccco2)cc1 returned Tau fibril FP 14.2%, Tau fibril ThT 1.9%, Tau fluor counter 6.8%, ALDH1A1 inh inconclusive and NPSR antag 6.8%.
COC(=O)C[C@H]1c2ccccc2C2=C(C[C@@H](C)[C@H]3C(=O)N(c4ccccc4)C(=O)[C@@H]23)N1C(=O)OC was read as HPGD block -3.7%, Tau fibril FP -4.3%[11.6 µM], Tau fibril ThT 5.8%[11.5 µM], Tau fluor counter -0.6%[11.6 µM] and ALDH1A1 inh inconclusive.
Screening CCn1c(CNc2ccc(OC)cc2)nnc1SCC(=O)N1CCCc2ccccc21 returned HPGD block -0.7%, Tau fibril FP -0.1%, Tau fibril ThT inconclusive, Tau fluor counter -13.4%, ALDH1A1 inh 7.08µM* and NPSR antag -1.2%[7.67 µM].
For COc1cccc(Nc2nnc(SCc3nc4ccccc4s3)s2)c1 the results were HPGD block -28.8%, Tau fibril FP -13.4%, Tau fibril ThT inconclusive, Tau fluor counter 14.1µM*[quencher], ALDH1A1 inh inconclusive and NPSR antag -3.1%.
Screening COc1cccc(NC(=O)/C(C#N)=C/c2c(C)n(Cc3ccc(Cl)cc3)c3ccccc23)c1 returned Tau fibril FP inconclusive, Tau fibril ThT -13.3% and Tau fluor counter inconclusive.
Cc1cc(C)cc(C(=O)N2CCC(C(N)=O)CC2)c1 was read as HPGD block -8.9%, Tau fibril FP 6.6%, Tau fibril ThT -0.4%, Tau fluor counter 4.3%, ALDH1A1 inh inconclusive and NPSR antag -0.6%[46.1 µM].
`CN(C)S(=O)(=O)Oc1cccc(C(=O)Nc2ccc(Cl)c(Cl)c2)c1` gave HPGD block -14.0%, Tau fibril FP 20µM*, Tau fibril ThT 0.6%, Tau fluor counter inconclusive, ALDH1A1 inh 12.6µM* and NPSR antag -28.9%[46.1 µM].
For Cc1ccc(NC(=O)Nc2ccccc2)cc1[N+](=O)[O-] the results were HPGD block -19.6%, Tau fibril FP inconclusive, Tau fibril ThT inconclusive, Tau fluor counter inconclusive, ALDH1A1 inh -14.5% and NPSR antag -50.9%.
CCC(C)S(=O)(=O)c1snnc1C (stereo unspecified) was read as HPGD block -2.1%, Tau fibril FP -4.9%, Tau fibril ThT -5.1%, Tau fluor counter -0.2%, ALDH1A1 inh -0.7% and NPSR antag -3.7%[46.1 µM].
For CCOc1ccc(NCc2cccn2-c2nnc(N3CCC(C(=O)NCCc4ccc(OC)c(OC)c4)CC3)s2)cc1 the results were Tau fibril FP 9.3%, Tau fibril ThT inconclusive and Tau fluor counter inconclusive.
`O=[N+]([O-])c1ccc(-n2nnnc2-c2ccccc2)c([N+](=O)[O-])c1` gave HPGD block -4.7%, Tau fibril FP inconclusive, Tau fibril ThT 14.1µM*, Tau fluor counter 11.2µM*[quencher], ALDH1A1 inh -5.2% and NPSR antag -8.3%.

Source: PubChem
